Laboratory results taken from PubChem BioAssay (Tox21).
Values joined by “and” are separate entries in the source; they are usually repeats but may differ in a detail not shown here. Identical values can stand only once. Inconclusive results are not listed. Some compounds were tested as several samples or in several runs, with calls that do not always agree. Active and inactive are the calls of the source. Unless noted, calls follow the shape of the dose curve; as a rule, active = well fitted curve in the direction sought with a large enough effect in the repeat runs; inconclusive = weak or mixed curves; inactive = no such curve, though single readings can be large; an effect the other way counts as inactive or inconclusive.

Legend:
[1] = qHTS assay to identify small molecule agonists of the peroxisome proliferator-activated receptor delta (PPARd) signaling pathway - cell viability counter screen (AID 743211); also: nearly all actives have a fitted effect of over 55% in size; also: potency is read from the fitted curve at half-maximal effect
How it was run: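 PPARd-bla HEK293H cells (3000/well) were pre-incubated 5 h at 37 C, then exposed to compound for 17 h at 37 C. After 2 h with LiveBLAzer substrate, CellTiter-Glo was added to the same wells; luminescence read after 30 min at room temperature.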

[2] = qHTS assay to identify small molecule antagonists of the peroxisome proliferator-activated receptor delta (PPARd) signaling pathway - cell viability counter screen (AID 743213); also: nearly all actives have a fitted effect of over 50% in size; also: potency is read from the fitted curve at half-maximal effect
How it was run: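 PPARd-bla HEK293H cells were treated with compounds plus agonist L165041 (300 nM final) for 17 h at 37 C. Viability was then read in the same wells by CellTiter-Glo luminescence after 30 min at room temperature.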

[3] = molecular target: Bile acid receptor (Homo sapiens) (UniProt Q96RI1); experiment: qHTS assay to identify small molecule antagonists of the farnesoid-X-receptor (FXR) signaling pathway (AID 743217; active = well fitted inhibition curve with a large enough effect in the signal ratio in the repeat runs, not every such curve was filed as active; the % refers to the signal ratio; also: potency is read from the fitted curve at half-maximal effect)
Bile acid receptor (Homo sapiens), sequence (Q96RI1 whole entry, looked up): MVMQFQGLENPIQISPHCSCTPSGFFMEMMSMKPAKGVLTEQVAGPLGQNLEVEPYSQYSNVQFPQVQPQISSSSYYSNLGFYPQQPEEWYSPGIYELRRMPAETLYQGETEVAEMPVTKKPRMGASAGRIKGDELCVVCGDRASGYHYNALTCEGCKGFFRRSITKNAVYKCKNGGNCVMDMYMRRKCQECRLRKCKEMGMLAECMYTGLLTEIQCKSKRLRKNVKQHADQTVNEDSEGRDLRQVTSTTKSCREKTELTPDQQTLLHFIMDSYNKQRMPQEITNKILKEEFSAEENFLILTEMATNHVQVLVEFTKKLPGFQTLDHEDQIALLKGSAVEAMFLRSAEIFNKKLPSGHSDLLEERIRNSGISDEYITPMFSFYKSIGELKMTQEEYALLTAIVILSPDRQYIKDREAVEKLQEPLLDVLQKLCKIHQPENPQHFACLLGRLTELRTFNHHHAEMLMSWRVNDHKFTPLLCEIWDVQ
How it was run: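 Antagonist mode against 50 uM (final) chenodeoxycholic acid stimulation in FXR-bla HEK 293T cells, 16 h at 37 °C. Inhibition detected as reduced beta-lactamase activity via LiveBLAzer B/G FRET fluorescence after 2 h at room temperature.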

[4] = molecular target: Bile acid receptor (Homo sapiens) (UniProt Q96RI1); experiment: qHTS assay to identify small molecule agonists of the farnesoid-X-receptor (FXR) signaling pathway (AID 743220; active = well fitted activation curve with a large enough effect in the signal ratio in the repeat runs, not every such curve was filed as active; the % refers to the signal ratio)
How it was run: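 Beta-lactamase reporter under UAS control in GeneBLAzer FXR HEK 293T cells (5000/well) measured with LiveBLAzer FRET substrate after 2 h at room temperature. Compound exposure lasted 16 h at 37C.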

[5] = qHTS assay to identify small molecule antagonists of the farnesoid-X-receptor (FXR) signaling pathway - cell viability counter screen (AID 743221; active = well fitted cell-killing curve with a large enough effect in the repeat runs, not every such curve was filed as active; also: nearly all actives have a fitted effect of over 50% in size; also: potency is read from the fitted curve at half-maximal effect)
How it was run: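 GeneBLAzer FXR-UAS-bla HEK 293T cells, compound plus chenodeoxycholic acid (50 uM final), 16 h at 37 C. CellTiter-Glo added to the same wells after the beta-lactamase read; luminescence read after 30 min at room temperature as viability.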

[6] = qHTS assay to identify small molecule agonists of the farnesoid-X-receptor (FXR) signaling pathway - cell viability counter screen (AID 743218); also: nearly all actives have a fitted effect of over 45% in size; also: potency is read from the fitted curve at half-maximal effect
How it was run: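 Cytotoxicity counter-screen run in parallel, same wells: FXR-UAS-bla HEK 293T cells dosed 16 h at 37 C, viability read by CellTiter-Glo luminescence after 30 min at room temperature.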

[7] = molecular target: Vitamin D3 receptor (Homo sapiens) (UniProt P11473); experiment: qHTS assay to identify small molecule agonists of the vitamin D receptor (VDR) signaling pathway (AID 743222; calls by dose curve)
Vitamin D3 receptor (Homo sapiens), sequence (P11473 whole entry, looked up): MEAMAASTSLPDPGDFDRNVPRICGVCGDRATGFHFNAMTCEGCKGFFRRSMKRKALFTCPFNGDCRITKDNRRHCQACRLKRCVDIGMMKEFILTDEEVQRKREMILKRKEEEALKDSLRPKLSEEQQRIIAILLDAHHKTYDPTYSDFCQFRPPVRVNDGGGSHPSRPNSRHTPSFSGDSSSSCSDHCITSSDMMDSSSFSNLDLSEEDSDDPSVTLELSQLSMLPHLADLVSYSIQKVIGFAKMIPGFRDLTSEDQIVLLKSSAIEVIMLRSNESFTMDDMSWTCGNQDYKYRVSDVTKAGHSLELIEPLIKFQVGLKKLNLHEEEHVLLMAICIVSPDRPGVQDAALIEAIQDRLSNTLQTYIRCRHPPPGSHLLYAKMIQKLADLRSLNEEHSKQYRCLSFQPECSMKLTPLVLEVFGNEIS
How it was run: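 Quantitative HTS agonist-mode screen: compounds in DMSO were pin-transferred onto VDR-bla cells and incubated 16 h at 37C, 5% CO2. Reporter activity was detected with LiveBLAzer B/G FRET substrate after 2 h at room temperature.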

[8] = molecular target: Peroxisome proliferator-activated receptor delta (Homo sapiens) (UniProt Q03181); experiment: qHTS assay to identify small molecule agonists of the peroxisome proliferator-activated receptor delta (PPARd) signaling pathway (AID 743212; calls by dose curve; also: potency is read from the fitted curve at half-maximal effect)
Peroxisome proliferator-activated receptor delta (Homo sapiens), sequence (Q03181 whole entry, looked up): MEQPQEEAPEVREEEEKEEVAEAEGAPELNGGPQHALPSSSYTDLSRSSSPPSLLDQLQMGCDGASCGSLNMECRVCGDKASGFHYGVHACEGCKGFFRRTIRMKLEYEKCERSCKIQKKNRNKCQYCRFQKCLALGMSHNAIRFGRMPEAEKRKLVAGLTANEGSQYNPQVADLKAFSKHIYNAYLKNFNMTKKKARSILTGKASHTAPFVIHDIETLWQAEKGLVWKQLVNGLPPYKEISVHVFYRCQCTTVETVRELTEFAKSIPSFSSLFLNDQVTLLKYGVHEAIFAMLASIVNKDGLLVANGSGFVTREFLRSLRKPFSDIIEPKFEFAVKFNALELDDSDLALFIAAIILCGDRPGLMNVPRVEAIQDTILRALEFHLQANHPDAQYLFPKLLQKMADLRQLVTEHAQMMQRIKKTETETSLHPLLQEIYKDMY
How it was run: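 A PPARd-bla HEK293H line with beta-lactamase under an Upstream Activator Sequence is treated with compounds at 37 C. Substrate loading for 2 h at room temperature precedes the fluorescence measurement.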

[9] = molecular target: Peroxisome proliferator-activated receptor delta (Homo sapiens) (UniProt Q03181); experiment: qHTS assay to identify small molecule antagonists of the peroxisome proliferator-activated receptor delta (PPARd) signaling pathway (AID 743215; active = well fitted inhibition curve with a large enough effect in the signal ratio in the repeat runs, not every such curve was filed as active; the % refers to the signal ratio;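 also: cells stimulated with agonist L165041 at 300 nM final during compound exposure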; also: potency is read from the fitted curve at half-maximal effect)
How it was run: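 Inhibition of L165041-driven (300 nM final) PPARd signaling is scored in HEK293H UAS-bla cells. Exposure lasts 17 h at 37 C; beta-lactamase activity is then read by FRET substrate fluorescence after 2 h at room temperature.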

[10] = molecular target: Vitamin D3 receptor (Homo sapiens) (UniProt P11473); experiment: qHTS assay to identify small molecule antagonists of the vitamin D receptor (VDR) signaling pathway (AID 743223; active = well fitted inhibition curve with a large enough effect in the signal ratio in the repeat runs, not every such curve was filed as active; the % refers to the signal ratio; also: potency is read from the fitted curve at half-maximal effect)
How it was run: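 VDR-bla cells were treated with compound plus 3 nM final 1alpha,25-dihydroxyvitamin D3 for 16 h at 37C. Beta-lactamase reporter read by B/G FRET substrate fluorescence after 2 h at room temperature. qHTS format.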

Measured: Potency

O=C(OCc1ccccc1)c1ccc(O)cc1
inactive: [1] | [2] | [3] | [4] | [5]

Cc1cc(OCCOCC[N+](C)(C)Cc2ccccc2)ccc1C(C)(C)CC(C)(C)C
active: [1] 21.7 µM and 11.9 µM | [2] 19.4 µM | [3] 54.6 µM | [6] 17.3 µM and 18.8 µM | [5] 54.6 µM and 29.8 µM
inactive: [4]

NCCCCCC(=O)O
not listed: [8] | [9] | [10]
inactive: all other assays above

NC(=Nc1ccccc1)Nc1ccccc1
inactive: [1] | [8] | [9] | [6] | [5]

O=c1n(CC2CO2)c(=O)n(CC2CO2)c(=O)n1CC1CO1 (stereo unspecified)
inactive: [1] | [8] | [2] | [5] | [7]

CC(C)C(=O)c1c(C(C)C)nn2ccccc12
not listed: [7] | [8]
inactive: all other assays above

COc1ccc(CCN2CCC(Nc3nc4ccccc4n3Cc3ccc(F)cc3)CC2)cc1
inactive: [4]
active: [1] 2.81 µM and 7.5 µM | [2] 3.16 µM and 23.7 µM | [6] 2.81 µM and 23.7 µM | [5] 7.07 µM and 29.8 µM

CC[C@H]1CN2CCc3cc(OC)c(OC)cc3[C@@H]2C[C@@H]1C[C@H]1NCCc2cc(OC)c(OC)cc21
inactive: [8] | [5] | [7]
27.6 µM (active) and inactive: [6]
active: [1] 43.8 µM | [9] 438 nM | [10] 492 nM

CCCCCCC(O)CCCCCCCCCCC(=O)O (stereo unspecified)
active: [1] 19.6 µM and 19.5 µM | [8] 21.9 µM
inactive: [9] | [6]
inactive and 34.7 µM (active): [3]

Nc1nc2ccccc2[nH]1
not listed: [8] | [9]
inactive: all other assays above

CCCC(=O)c1ccccc1
not listed: [2] | [3] | [4]
inactive: all other assays above

COc1ccc(Cc2cnc(N)nc2N)cc1OC
not listed: [2] | [6]
inactive: all other assays above

CC(C)(c1ccccc1)c1ccc(Nc2ccc(C(C)(C)c3ccccc3)cc2)cc1
inactive: [1] | [2] | [6] | [5]

O=C1OC2(c3ccc(O)cc3Oc3cc(O)ccc32)c2ccccc21
inactive: [1] | [2] | [6] | [5]

COc1ccc(CCN(C)CCCC(C#N)(c2ccc(OC)c(OC)c2)C(C)C)cc1OC (stereo unspecified)
inactive: [1] | [2] | [6] | [5]

CC(C)(C)c1ccc(O)c(C(C)(C)C)c1
inactive: [7]
active: [1] 38.7 µM and 49 µM | [2] 38.7 µM and 49 µM | [5] 54.9 µM

CCCCCCCCCCCCCC[P+](CCCC)(CCCC)CCCC
active: [1] 6.88 µM and 8.71 µM | [2] 7.72 µM and 11 µM | [5] 21.8 µM and 21.9 µM | [10] 19.4 µM and 24.5 µM

CCC(C)(C)C(=O)O[C@H]1C[C@@H](C)C=C2C=C[C@H](C)[C@H](CC[C@@H]3C[C@@H](O)CC(=O)O3)[C@H]21
active: [5] 11 µM
inactive: [2] | [6] | [7]

Nc1nc(=S)c2[nH]cnc2[nH]1
inactive: [1] | [5]

O
inactive: [1] | [2] | [6] | [5]
